Active and inactive are the calls of the source. Calls come from the whole dose curve; as a rule, active = well fitted activation curve with a large enough effect; inconclusive = small, poorly fitted or top-dose-only effect; inactive = flat fitted curve, though single readings scatter. Peptide text beside a SMILES is read from it.
Assay: Cellular Toxicity (caspase-3) SK-N-SH (AID 661)
Conditions: SK-N-SH caspase-3 activation, qHTS, DMSO as zero, staurosporine as full; series mostly up to 91.7 µM
Text: NIH Chemical Genomics Center [NCGC]
NIH Molecular Libraries Screening Centers Network [MLSCN]
National Institutes of Environmental Health Sciences [NIEHS]
National Toxicology Program [NTP]
We have developed a 1536-well cell-based assay for quantitative high throughput screening (qHTS) against a number of cell lines to determine in vitro caspase 3/7 activity of small molecules. This particular assay uses the SK-N-SH cell line which is derived from human neuroblastoma.
NCGC Assay Protocol Summary:
The Caspase-Glo 3/7 assay (Promega) is a homogeneous method to measure caspase-3 and caspase-7 activities in cultured cells. The quantitation of caspase 3/7 activity is based on the cleavage of a peptide-aminoluciferin substrate. After caspase cleaves the substrate the free aminoluciferin is liberated and serves as the substrate of luciferase, which generates the light. The luminescent signal is proportional to amount of caspase 3/7 activity present.
Using the Caspase-Glo 3/7 assay, the amount of caspase 3/7 activity was measured in the SK-N-SH cell line with complete culture medium following compound treatment for 16 hours. The assay was performed in opaque white 1536-well plates. In the screen, tamoxifen and staurosporine were used as positive controls. Library compounds were measured for their ability to cause the activation of caspase 3/7 in the cell line, as reflected by an increase in luminescence signal, in a concentration-dependent manner. Data were normalized to the controls for basal activity (DMSO only) and 100% stimulation (10 uM staurosporine). AC50 values were determined from concentration-response data modeled with the standard Hill equation.
qHTS protocol for caspase 3/7 assay in SK-N-SH cells
[Step] [Parameter] [Value] [Description]
1. Reagent; 5 uL; 1500 SK-N-SH cells/well
2. Time; 5 hr; 37 °C incubation
4. Controls; 23 nL; Tamoxifen 0.23 uM to 100 uM & staurosporine 1.4 pM to 100 uM
5. Time; 16 hr; 37 °C incubation
6. Reagent; 5 uL; Caspase-Glo 3/7 reagent
7. Time; 1 hr; Room Temperature
8. Detection; Luminescence; Viewlux plate reader
Keywords: caspase 3/7, apoptosis, SK-N-SH cell line, luminescence, NTPHTS, NTPHTS_NCGC, NIEHS, EPA, DSSTox, MLSMR, MLSCN, NIH Roadmap, qHTS, NCGC

| SMILES | outcome |
| --- | --- |
| Nc1ccc(S(N)(=O)=O)cc1 | inactive |
| COC(=O)[C@H](Cc1ccccc1)NC(=O)[C@@H](N)CC(=O)O (H-Asp-Phe-OMe) | inactive |
| CCc1nc(N)nc(N)c1-c1ccc(Cl)cc1 | inactive |
| Cc1ccc(C)c(OCCCC(C)(C)C(=O)O)c1 | inactive |
| Cc1cc(O)c2c(c1)C(=O)c1cc(O)cc(O)c1C2=O | inactive |
| CN(C)c1ccc2nc3ccc(=[N+](C)C)cc-3sc2c1 | inactive |
| COc1c2occc2cc2ccc(=O)oc12 | inactive |
| c1ccc2[nH]c(-c3cscn3)nc2c1 | inactive |
| CCCCC(CC)COC(=O)C(C#N)=C(c1ccccc1)c1ccccc1 (stereo not drawn) | inactive |
| CC(=O)Nc1ccc(O)cc1 | inactive |
| NS(=O)(=O)c1cc(C(=O)O)c(NCc2ccco2)cc1Cl | inactive |
| CCCc1cc(=O)[nH]c(=S)[nH]1 | inactive |
| CS(=O)(=O)OCCCCOS(C)(=O)=O | inactive |

— PubChem BioAssay (NCATS)
